Data from ChEMBL document CHEMBL4513216, “Probing the Open Global Health Chemical Diversity Library for Multistage-Active Starting Points for Next-Generation Antimalarials” (ACS Infect Dis, 2020).
Among all 68,000 compounds or so, about 2,700 (4%) showed an effect of 50% or more. Only a selection was taken, and strong results are over-represented in it overall.

Test system: Plasmodium berghei
Assay: Screen against P. berghei liver stage (PbLuc), transformed with Luciferase, at 2uM
Format: functional, HepG2
Conditions: tested at 2 uM

SMILES	INHIBITION
CCC(=O)Nc1cc(Cl)ccc1C(=O)N(C)Cc1noc(CC)n1	1.1%
CC(C)(C)CC(=O)N1CC[C@H]2CC(=O)N(CCc3c[nH]cn3)CC[C@H]2C1	17.31%
Cc1ccnc(SCC(=O)Nc2csc3nc(=O)c(C)nn23)n1	35.42%
COCCN1CCN(c2cccc(C)n2)Cc2ccc(C)nc21	-21.77%
CC(=O)N1N=C(c2ccco2)OC1C(=O)NCC(C)C (configuration not stated)	5.77%
O=C([C@H]1CCCO1)N1CCC2(CC1)C(=O)N(CC1CC1)c1ccccc12	58.95%
Cc1ccc(C(=O)N2CCn3c(COCC4CC4)cnc3C2C)nc1 (configuration not stated)	-4.95%
NC(=O)N1CC[C@@H]2O[C@@H](COCC(=O)N3CCCC3)CC[C@@H]21	35.98%
CN1CCN(S(=O)(=O)c2cncc(F)c2)c2ccccc2C1	52.73%
CCn1ncnc1C(C)Nc1cc(C)c2ccc(SC)cc2n1 (configuration not stated)	-35.22%
COc1cccc2c1OCC(CNC(=O)CSc1ccccn1)C2 (configuration not stated)	33.11%
O=c1ccc(-n2ccnc2)nn1CCNS(=O)(=O)c1ccc(Cl)s1	-54.51%
Cc1nc(CN2CCC3(CC2)CC(=O)N(C)c2ccccc23)cs1	9.8%
Cc1ccc(-c2cc(CNC(=O)NC3CCCCNC3=O)on2)cc1 (configuration not stated)	55.7%
Cc1cnc(C)c(Oc2ccc(CN3CCCC3)cc2Cl)n1	-9.5%
c1cncc(-c2nccc(CN3CCC(N4CCCCC4)CC3)n2)c1	25.72%
COc1ccccc1CC(=O)N1CCC(NCc2cccnc2)CC1	-135.87%
COc1ccc(CCN(C)C(=O)CN2C(=O)OC[C@@H]2C(C)C)cc1OC	-4.77%
CC(C)c1nc(C2CCCN2CC(=O)N2CCNC2=O)no1 (configuration not stated)	57.33%
CN1CC2(CCN(C(=O)c3ccc4c(=O)n(C)cnc4c3)CC2)CC1=O	-7.68%
CS(=O)(=O)N1C[C@H]2CN(CC3CC3)C(=O)[C@H]2C1	-30.69%
O=C(Nc1ccc(N2CCCCC2)nc1)N1CCc2sccc2C1	-4.09%
Cc1ncc(CNC(=O)CCc2cccs2)c(C2CCCN2C)n1 (configuration not stated)	-14.56%
O=C(O)c1cc2n(n1)CCCN(C(=O)CCc1c[nH]c3ccccc13)C2	6.72%
C=C(C)COc1ccccc1CN1CCCC(C(=O)NCCCO)C1 (configuration not stated)	-25.95%
COc1ccc(CNC(=O)NC(C)(CO)C2CC2)c(C(F)(F)F)c1 (configuration not stated)	-16.93%

SMILES	INHIBITION
CSCCCN1CCCC1c1noc(C(C)C)n1 (configuration not stated)	5.05%
CCCn1nc2c(cc1=O)CN(Cc1cc(C)no1)CC2	62%
COc1no[n+]([O-])c1-c1ccccc1	32.19%
OC1CN(Cc2ccccc2)CCN(c2ccncc2)C1 (configuration not stated)	1.42%
COc1cccc(OCC2CCCN(C(=O)CCn3ccnc3)C2)c1 (configuration not stated)	50.59%
O=C(C1CC1)N1CC2(CCNCC2)C1	60.6%
CC(=O)N1CCCC(c2cnc(-c3c(C)nn(C)c3C)cn2)C1 (configuration not stated)	20.08%
CNS(=O)(=O)c1cnccc1N1CCN(C(C)C)CC1	15.75%
Cc1cccnc1NC(=O)c1ccc(-n2cncn2)nn1	9.92%
O=C1OC2(CCNCC2)CN1CC(=O)N1CCCC1c1nccs1 (configuration not stated)	3.62%
Cc1cc(C)c(C(=O)N2CCCC(O)(CN3CCCC3)C2)cc1C (configuration not stated)	79.79%
CCCc1cc(CNc2cc(CCC)nc3ccnn23)on1	-15.75%
Cc1cnn(CCC(=O)N2CCN(C(=O)C3CC3)[C@@H]3CS(=O)(=O)C[C@@H]32)c1	59.94%
CCc1csc(CNC2CCN(Cc3ccccc3)C2)n1 (configuration not stated)	50.59%
CC(C)CCc1nc(CN2CCOC(Cn3cncn3)C2)cs1 (configuration not stated)	7.13%
Cc1ccc(CN2CCOC(C)(c3cnn(C)c3)C2)cc1 (configuration not stated)	21%
Cc1cccc(CN2CCC3(CCCN(C(=O)N4CCCC4)C3)C2=O)n1 (configuration not stated)	-9.14%
COc1ccc(CN2CCO[C@@H]3C[C@@H](C(=O)NC(C)C)C[C@H]32)cc1	3.72%
Cc1cnc2c(S(=O)(=O)NC3CCS(=O)(=O)C3)cccc2c1 (configuration not stated)	-15.28%
Cc1nn(C)c(Cl)c1C1CCCN1CC(=O)N1CCCCC1 (configuration not stated)	-0.9%
O=C(O)c1cc(S(=O)(=O)Nc2ccc(F)cc2F)cc2c1OCCO2	-29.54%
Cc1c(C(=O)N2CCC2(C)C)nnn1-c1cccc2cnccc12	9.78%
Cc1ncc(CNC(=O)CCc2ccccc2F)c(C2CCCN2C)n1 (configuration not stated)	4.66%
Cn1nc(C2CCN(C(=O)c3cnccn3)C2)cc1CCO (configuration not stated)	-18.15%
Cn1[nH]c(C2CCC2)c(-c2ccc3c(c2)OCO3)c1=N	14.06%
FC(F)(F)Cn1ccnc1CN1CCCC1c1noc(C2CC2)n1 (configuration not stated)	-2.7%
